# From the supplement of paper PMC10849652
# The full data set covers some 7,900 targets. This sample favours those with a hit. About 0.6% of all pairs of compound and target were hits. Values without a mark were called inactive.
# Experiments:
# Experiment in all cases: log2 fold change, soluble protein after heating vs DMSO (PISA); higher = thermal stabilisation; K562 cells, 10 uM, 30 min; active = over 0.2 and 3.5 SD of the protein, either way, in both replicates (recomputed)
# IRAK-1-4 Inhibitor I = compound: C1COCCN1CCN2C3=CC=CC=C3N=C2NC(=O)C4=CC(=CC=C4)[N+](=O)[O-] [IRAK-1-4 Inhibitor I]
# Method in brief: (§1)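 K562 cells at 2×10^6 cells/mL were given 10 μM compound for 30 min. Aliquots then went through 3 min of heating across 48°C-58°C, were pooled, and were extracted in PBS with 0.5% NP-40 at 4°C, and the supernatant after 21,000xg for 90 min was quantified by TMTpro 16plex LC-MS/MS with channel sums equalised. Thermal stability relative to control samples, from duplicates, is given as log2 fold change.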
# ibrutinib = compound: C=CC(=O)N1CCC[C@@H](n2nc(-c3ccc(Oc4ccccc4)cc3)c3c(N)ncnc32)C1 [ibrutinib]
# Method in brief: as §1
# [1] = compound: CC(=O)c1cnc2ccc(-c3cc(Cl)c(O)c(Cl)c3)nc2c1N[C@H]1CC[C@H](CN(C)C)CC1
# Method in brief: as §1
# ralimetinib = compound: CC(C)(C)Cn1c(N)nc2ccc(-c3[nH]c(C(C)(C)C)nc3-c3ccc(F)cc3)nc21 [ralimetinib]
# Method in brief: as §1
# [2] = compound: CC(C)(O)CC(=O)NCCn1ccc2ncnc(Nc3ccc(Oc4cccc(C(F)(F)F)c4)c(Cl)c3)c21
# Method in brief: as §1
# [3] = compound: CC(C)C1=C2N=C(C=C(N2N=C1)NCC3=CC=CC=C3)NCCCCCCN
# Method in brief: as §1
# [4] = compound: CC(C)C[C@@H](C=O)NC(=O)[C@H](CC(C)C)NC(=O)[C@H](CC(C)C)NC(=O)OCc1ccccc1
# Method in brief: as §1
# pinometostat = compound: CC(C)N(C[C@H]1O[C@@H](n2cnc3c(N)ncnc32)[C@H](O)[C@@H]1O)[C@H]1C[C@@H](CCc2nc3cc(C(C)(C)C)ccc3[nH]2)C1 [pinometostat]
# Method in brief: as §1
# [5] = compound: CC1=C(C(CC(=O)N1)C2=CC=C(C=C2)C(F)(F)F)C(=O)NC3=C(C=C4C(=C3)C=NN4)F
# Method in brief: as §1
# [6] = compound: CC1=C(C2=C(C=C1)C(=O)C3=CC=CC=C3N2CCCN)C
# Method in brief: as §1
# [7] = compound: CC1=C(C=C(C=C1)NC(=O)C2=CC(=CC=C2)C(C)(C)C#N)NC3=CC4=C(C=C3)N=CN(C4=O)C
# Method in brief: as §1
# [8] = compound: CC1=C(C=C(C=C1)NC(=O)C2=CC(=CC=C2)N(C)C)NC(=O)C3=CC=C(C=C3)O
# Method in brief: as §1
# [9] = compound: CC1=CC=C(C=C1)SC2=C3C=C(SC3=CN=C2)C(=O)N
# Method in brief: as §1
# [10] = compound: CC1=NC(=CC=C1)C2=C(N=C(N2)C(C)(C)C)C3=CC4=NC=CN=C4C=C3
# Method in brief: as §1
# Nexturastat A = compound: CCCCN(Cc1ccc(C(=O)NO)cc1)C(=O)Nc1ccccc1 [Nexturastat A]
# Method in brief: as §1
# vemurafenib = compound: CCCS(=O)(=O)Nc1ccc(F)c(C(=O)c2c[nH]c3ncc(-c4ccc(Cl)cc4)cc23)c1F [vemurafenib]
# Method in brief: as §1
# [11] = compound: CCCS(=O)(=O)Nc1ccc(F)c(C(=O)c2c[nH]c3ncc(Cl)cc23)c1F
# Method in brief: as §1
# [12] = compound: CCCc1cc(C)[nH]c(=O)c1CNC(=O)c1cc(-c2ccnc(N3CCN(C)CC3)c2)cc2c1cnn2C(C)C
# Method in brief: as §1
# givinostat = compound: CCN(CC)Cc1ccc2cc(COC(=O)Nc3ccc(C(=O)NO)cc3)ccc2c1 [givinostat]
# Method in brief: as §1
# barasertib = compound: CCN(CCCOc1ccc2c(Nc3cc(CC(=O)Nc4cccc(F)c4)[nH]n3)ncnc2c1)CCOP(=O)(O)O [barasertib]
# Method in brief: as §1
# UniProt A3KMH1, sequence (A3KMH1 whole entry, looked up): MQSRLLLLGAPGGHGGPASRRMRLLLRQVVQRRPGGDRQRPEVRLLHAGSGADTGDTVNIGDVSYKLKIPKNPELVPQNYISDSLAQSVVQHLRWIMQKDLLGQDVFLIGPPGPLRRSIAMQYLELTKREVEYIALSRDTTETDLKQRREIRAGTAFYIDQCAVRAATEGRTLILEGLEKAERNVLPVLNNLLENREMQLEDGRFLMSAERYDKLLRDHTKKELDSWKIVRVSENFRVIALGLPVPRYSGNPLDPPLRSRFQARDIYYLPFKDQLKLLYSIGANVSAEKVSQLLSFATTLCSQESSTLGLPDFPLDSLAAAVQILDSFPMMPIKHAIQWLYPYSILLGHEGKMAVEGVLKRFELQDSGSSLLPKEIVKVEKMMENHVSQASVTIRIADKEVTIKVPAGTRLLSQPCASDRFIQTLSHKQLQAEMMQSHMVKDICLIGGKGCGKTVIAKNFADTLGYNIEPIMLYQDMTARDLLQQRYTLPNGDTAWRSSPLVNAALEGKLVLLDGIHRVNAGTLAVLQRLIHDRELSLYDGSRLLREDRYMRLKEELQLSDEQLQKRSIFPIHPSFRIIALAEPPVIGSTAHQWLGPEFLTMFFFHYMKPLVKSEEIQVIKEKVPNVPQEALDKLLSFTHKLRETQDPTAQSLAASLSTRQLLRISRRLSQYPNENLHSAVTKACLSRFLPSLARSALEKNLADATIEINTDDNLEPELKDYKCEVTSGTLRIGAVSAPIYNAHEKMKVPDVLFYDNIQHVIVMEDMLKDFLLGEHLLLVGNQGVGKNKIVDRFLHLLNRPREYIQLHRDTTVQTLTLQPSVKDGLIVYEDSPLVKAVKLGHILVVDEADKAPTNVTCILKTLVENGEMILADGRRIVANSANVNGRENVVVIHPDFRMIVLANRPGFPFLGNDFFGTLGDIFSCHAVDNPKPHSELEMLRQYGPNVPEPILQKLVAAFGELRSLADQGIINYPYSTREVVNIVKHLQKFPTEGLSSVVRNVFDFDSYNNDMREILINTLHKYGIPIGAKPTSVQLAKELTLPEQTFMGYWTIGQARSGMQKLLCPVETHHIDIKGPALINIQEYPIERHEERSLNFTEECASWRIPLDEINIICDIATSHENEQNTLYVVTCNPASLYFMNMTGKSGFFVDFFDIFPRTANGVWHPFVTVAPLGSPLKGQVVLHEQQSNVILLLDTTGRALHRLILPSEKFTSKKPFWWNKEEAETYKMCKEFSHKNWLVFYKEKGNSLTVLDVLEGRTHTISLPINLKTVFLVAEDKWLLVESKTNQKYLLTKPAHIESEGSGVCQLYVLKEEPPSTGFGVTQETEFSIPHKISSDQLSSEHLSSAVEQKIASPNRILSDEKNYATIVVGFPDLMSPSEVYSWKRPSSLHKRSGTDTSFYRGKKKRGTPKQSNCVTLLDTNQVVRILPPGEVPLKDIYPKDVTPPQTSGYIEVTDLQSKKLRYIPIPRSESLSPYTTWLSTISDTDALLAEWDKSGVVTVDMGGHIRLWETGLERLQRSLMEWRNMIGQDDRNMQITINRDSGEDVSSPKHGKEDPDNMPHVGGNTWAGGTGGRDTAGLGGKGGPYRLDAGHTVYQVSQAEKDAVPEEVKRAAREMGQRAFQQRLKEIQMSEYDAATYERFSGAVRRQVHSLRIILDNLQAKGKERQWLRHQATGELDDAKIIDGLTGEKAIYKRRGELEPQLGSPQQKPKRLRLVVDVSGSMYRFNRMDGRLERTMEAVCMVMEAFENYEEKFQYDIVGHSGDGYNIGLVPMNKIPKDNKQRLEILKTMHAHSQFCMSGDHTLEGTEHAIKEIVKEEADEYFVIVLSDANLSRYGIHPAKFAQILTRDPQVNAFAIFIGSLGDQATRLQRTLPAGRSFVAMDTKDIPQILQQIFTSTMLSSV
# UniProt Q96JG6, sequence (Q96JG6 whole entry, looked up): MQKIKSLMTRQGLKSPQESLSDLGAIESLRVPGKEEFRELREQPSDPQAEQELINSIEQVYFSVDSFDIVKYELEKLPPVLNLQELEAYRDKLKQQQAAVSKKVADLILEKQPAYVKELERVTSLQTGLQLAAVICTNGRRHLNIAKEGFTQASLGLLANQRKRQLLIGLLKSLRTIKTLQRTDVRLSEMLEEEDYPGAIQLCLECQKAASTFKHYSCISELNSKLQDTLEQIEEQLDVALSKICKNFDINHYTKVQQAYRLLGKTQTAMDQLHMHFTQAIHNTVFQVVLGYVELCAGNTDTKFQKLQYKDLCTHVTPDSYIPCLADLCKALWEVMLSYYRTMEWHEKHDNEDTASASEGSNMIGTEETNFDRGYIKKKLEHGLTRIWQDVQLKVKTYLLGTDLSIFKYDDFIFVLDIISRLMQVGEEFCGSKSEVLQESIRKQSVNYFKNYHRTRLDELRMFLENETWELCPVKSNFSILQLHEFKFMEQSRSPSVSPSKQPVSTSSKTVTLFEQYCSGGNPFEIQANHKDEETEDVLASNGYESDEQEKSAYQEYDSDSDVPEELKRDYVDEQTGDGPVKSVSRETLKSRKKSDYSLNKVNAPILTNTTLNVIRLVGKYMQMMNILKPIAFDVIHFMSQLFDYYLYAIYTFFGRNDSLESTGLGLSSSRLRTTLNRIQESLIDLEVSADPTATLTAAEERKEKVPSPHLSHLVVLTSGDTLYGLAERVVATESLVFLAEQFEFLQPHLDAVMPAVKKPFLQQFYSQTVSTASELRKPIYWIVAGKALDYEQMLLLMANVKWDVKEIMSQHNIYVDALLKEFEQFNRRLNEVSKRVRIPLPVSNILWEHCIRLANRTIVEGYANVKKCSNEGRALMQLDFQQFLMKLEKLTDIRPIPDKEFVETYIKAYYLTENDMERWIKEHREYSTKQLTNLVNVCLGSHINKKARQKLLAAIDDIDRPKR
# UniProt Q9UEU0, sequence (Q9UEU0 whole entry, looked up): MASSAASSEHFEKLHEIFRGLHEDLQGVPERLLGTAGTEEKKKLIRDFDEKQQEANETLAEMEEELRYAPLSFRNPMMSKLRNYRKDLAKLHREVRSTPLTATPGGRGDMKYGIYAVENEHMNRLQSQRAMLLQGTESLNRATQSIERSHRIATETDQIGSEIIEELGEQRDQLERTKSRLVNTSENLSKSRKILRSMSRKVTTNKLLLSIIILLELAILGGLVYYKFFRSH
# UniProt Q9NQW7, sequence (Q9NQW7 whole entry, looked up): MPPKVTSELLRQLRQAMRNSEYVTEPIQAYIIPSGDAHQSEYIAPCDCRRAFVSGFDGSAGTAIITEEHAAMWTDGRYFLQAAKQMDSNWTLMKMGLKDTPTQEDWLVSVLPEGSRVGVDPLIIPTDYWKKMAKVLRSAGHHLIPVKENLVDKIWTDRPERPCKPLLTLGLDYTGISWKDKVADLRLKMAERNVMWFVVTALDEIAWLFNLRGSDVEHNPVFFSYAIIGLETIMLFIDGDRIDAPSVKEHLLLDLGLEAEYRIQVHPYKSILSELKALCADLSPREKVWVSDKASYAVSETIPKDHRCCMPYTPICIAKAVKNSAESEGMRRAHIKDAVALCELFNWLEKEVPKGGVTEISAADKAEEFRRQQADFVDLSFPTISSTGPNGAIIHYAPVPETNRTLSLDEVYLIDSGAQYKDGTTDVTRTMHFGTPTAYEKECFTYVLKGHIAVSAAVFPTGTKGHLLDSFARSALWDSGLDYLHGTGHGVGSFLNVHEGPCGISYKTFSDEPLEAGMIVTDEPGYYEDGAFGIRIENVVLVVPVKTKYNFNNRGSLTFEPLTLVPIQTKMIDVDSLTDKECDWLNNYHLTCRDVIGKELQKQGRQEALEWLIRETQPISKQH
# UniProt Q15642, sequence (Q15642 whole entry, looked up): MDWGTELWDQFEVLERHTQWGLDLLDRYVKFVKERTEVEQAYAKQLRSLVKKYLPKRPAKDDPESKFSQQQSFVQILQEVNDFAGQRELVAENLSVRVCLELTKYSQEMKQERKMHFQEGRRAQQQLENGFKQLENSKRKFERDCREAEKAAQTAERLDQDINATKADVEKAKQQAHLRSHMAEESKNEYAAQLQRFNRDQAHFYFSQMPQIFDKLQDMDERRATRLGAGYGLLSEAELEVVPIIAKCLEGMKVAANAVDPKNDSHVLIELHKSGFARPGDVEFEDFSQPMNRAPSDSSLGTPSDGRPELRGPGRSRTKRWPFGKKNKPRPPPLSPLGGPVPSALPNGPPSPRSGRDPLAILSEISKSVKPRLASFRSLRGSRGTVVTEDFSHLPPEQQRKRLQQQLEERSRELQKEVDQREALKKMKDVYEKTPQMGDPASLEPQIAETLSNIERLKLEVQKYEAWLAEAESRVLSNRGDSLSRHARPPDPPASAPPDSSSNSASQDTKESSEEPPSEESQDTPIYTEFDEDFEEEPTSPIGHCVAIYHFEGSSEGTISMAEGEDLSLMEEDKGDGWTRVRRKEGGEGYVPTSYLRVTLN
# UniProt Q969T4, sequence (Q969T4 whole entry, looked up): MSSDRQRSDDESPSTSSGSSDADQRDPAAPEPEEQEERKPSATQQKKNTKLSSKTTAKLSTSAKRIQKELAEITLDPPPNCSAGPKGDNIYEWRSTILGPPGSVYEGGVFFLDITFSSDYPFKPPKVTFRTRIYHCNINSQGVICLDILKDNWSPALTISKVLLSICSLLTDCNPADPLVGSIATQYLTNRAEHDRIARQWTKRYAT
# UniProt O00258, sequence (O00258 whole entry, looked up): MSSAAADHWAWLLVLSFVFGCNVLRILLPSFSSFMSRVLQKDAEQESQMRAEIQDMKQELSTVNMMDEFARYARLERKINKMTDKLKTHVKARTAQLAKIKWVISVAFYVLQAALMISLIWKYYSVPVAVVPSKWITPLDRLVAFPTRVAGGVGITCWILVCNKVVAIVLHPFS
# UniProt O95379, sequence (O95379 whole entry, looked up): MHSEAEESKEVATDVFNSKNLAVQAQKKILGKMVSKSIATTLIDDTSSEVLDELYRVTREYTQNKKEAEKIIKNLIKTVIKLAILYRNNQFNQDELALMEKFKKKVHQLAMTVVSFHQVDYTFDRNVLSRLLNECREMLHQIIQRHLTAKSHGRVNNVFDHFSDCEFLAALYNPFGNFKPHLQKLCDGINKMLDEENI
# UniProt P61960, sequence (P61960 whole entry, looked up): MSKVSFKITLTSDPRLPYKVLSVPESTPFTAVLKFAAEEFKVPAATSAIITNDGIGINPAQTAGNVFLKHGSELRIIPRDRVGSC
Target,log2 fold change (IRAK-1-4 Inhibitor I),log2 fold change (ibrutinib),log2 fold change [1],log2 fold change (ralimetinib),log2 fold change [2],log2 fold change [3],log2 fold change [4],log2 fold change (pinometostat),log2 fold change [5],log2 fold change [6],log2 fold change [7],log2 fold change [8],log2 fold change [9],log2 fold change [10],log2 fold change (Nexturastat A),log2 fold change (vemurafenib),log2 fold change [11],log2 fold change [12],log2 fold change (givinostat),log2 fold change (barasertib)
TRIP10 (UniProt Q15642),0.007,0.002,0.009,0.001,0,-0.022,0.007,-0.007,-0.009,-0.02,0.003,-0.026,-0.009,-0.045,0.139,0.08,0.026,-0.012,-0.058,0.015
WNK1 isoform 7 (UniProt Q9H4A3),0.015,0.01,-0.213,-0.045,0.017,-0.005,0.476 (active),0.004,-0.011,0.027,-0.047,0.426,-0.006,-0.019,-0.03,-0.023,0.004,-0.006,0.03,0.032
TOE1 (UniProt Q96GM8),-0.15,-0.031,0.089,0.012,0.005,0.042,0.09,0.077,-0.067,-0.228,0.099,0.056,-0.012,-0.109,0.078,-0.016,0.048,0.059,-0.055,-0.063
VPS53 isoform 4 (UniProt Q5VIR6),-0.035,0.011,-0.046,-0.022,-0.101,-0.142,0.095,0.076,-0.032,0.036,-0.037,-0.053,0.01,-0.031,0.022,0.046,0.003,0.03,0.045,0.045
USP3 (UniProt Q9Y6I4),0.035,-0.083,-0.126,-0.013,-0.107,-0.146,-0.145,-0.075,0.006,-0.006,0.026,-0.016,0.085,0.069,0.01,0.112,0.192,-0.069,-0.022,0.067
TNFRSF10A (UniProt O00220),0.002,0.034,-0.064,-0.072,-0.073,0.043,0.078,-0.002,-0.003,0.021,0.006,0.035,0.016,-0.015,0.089,-0.073,-0.044,0.004,-0.042,0.016
UBE2J1 (UniProt Q9Y385),-0.447,0.013,-0.077,-0.02,-0.106,-0.284,0.188,0.096,0.101,-0.047,-0.133,-0.016,0.107,0.04,-0.077,-0.087,-0.071,-0.262,0.098,-0.047
UTP14A (UniProt Q9BVJ6),-0.13,-0.026,0.088,0.11,0.007,-0.113,0.154,0.262,0.065,-0.708 (active),0.028,0.008,-0.002,-0.068,0.194,-0.066,0.028,0.109,0.048,-0.112
USP25 isoform 3 (UniProt Q9UHP3),0.002,-0.002,-0.019,-0.027,0.015,0.001,0.052,0.001,0.043,0.002,0.004,0.008,-0.009,0.045,-0.029,0.04,0.027,0.024,0.015,0.02
XPNPEP1 isoform 3 (UniProt Q9NQW7),0.07,-0.002,-0.011,-0.03,-0.016,-0.135,-0.073,-0.006,-0.014,0.045,0.014,-0.024,0.023,0.036,-0.014,0,0.021,-0.01,0.042,0.016
UBC (UniProt P0CG48),0.022,0.027,0.033,-0.064,0.008,0.167,0.296 (active),0.042,-0.018,0.281 (active),0.007,-0.091,-0.001,-0.032,0.151,-0.016,-0.08,-0.017,0.028,-0.018
VPS11 (UniProt Q9H270),0.115,-0.038,-0.032,0.038,-0.069,-0.375 (active),0.062,0.011,0.016,0.031,0.016,-0.003,0.002,0.076,0.107,0.016,0.073,0.031,-0.058,0.017
VPS13B (UniProt Q7Z7G8),0.05,-0.013,-0.016,-0.042,-0.06,-0.241 (active),0.121,0.007,0.03,0.015,0.02,-0.028,0.06,0.057,-0.011,0.008,-0.011,-0.008,0.002,0.002
VTI1B (UniProt Q9UEU0),-0.074,0.027,-0.033,-0.081,0.08,-0.261 (active),0.002,-0.057,-0.001,0.012,-0.038,0.006,-0.008,-0.014,0.036,-0.03,0.009,-0.034,-0.04,-0.007
VPS50 (UniProt Q96JG6),-0.046,-0.009,-0.003,0.12,-0.138,-0.099,0.053,-0.014,0.025,0.023,-0.007,-0.076,0.054,0.054,-0.052,0.077,0.066,0.09,0.014,0.059
UFM1 (UniProt P61960),0.219,0.026,0.003,0,-0.117,0.06,0.055,0.013,-0.057,0.133,0.031,-0.046,0.06,0.183,-0.04,0.07,0.041,-0.083,0.087,-0.014
VTA1 (UniProt Q9NP79),-0.02,-0.001,-0.013,-0.009,-0.074,-0.12,-0.007,-0.041,0.012,0.068,0.011,-0.019,0.044,0.034,-0.041,0.042,0.082,-0.065,-0.005,0.041
TNFAIP8 isoform 4 (UniProt O95379),-0.018,-0.036,-0.036,0,-0.037,-0.075,-0.047,-0.065,-0.001,-0.037,-0.019,-0.013,-0.021,0.051,-0.102,0.014,-0.102,-0.052,0.003,0.065
TYW1 (UniProt Q9NV66),-0.031,-0.043,-0.096,0.044,0,0.03,-0.056,0.005,-0.074,0.051,0.027,-0.017,0.023,0.074,-0.08,0.025,0.084,0.069,-0.025,0.045
TXNIP (UniProt Q9H3M7),0.05,0.016,-0.053,0.13,0.072,-0.371,0.128,-0.083,-0.097,-0.42 (active),-0.04,0.003,-0.115,0.034,0.177,-0.005,-0.079,0.001,-0.06,0.033
TUBA4A (UniProt P68366),0.039,0.01,0.001,-0.044,-0.032,0,0.016,-0.039,-0.014,0.011,0.005,0.004,0.061,0.04,-0.03,0.005,0.068,-0.004,0.014,-0.002
UBE2E3 (UniProt Q969T4),0.106,-0.059,-0.027,0.069,-0.046,-0.08,-0.039,0.096,-0.019,0.066,0.028,-0.059,0.053,0.08,-0.098,-0.013,0.08,0.022,0.116,0.013
VWA8 (UniProt A3KMH1),0.022,-0.015,-0.041,0.016,-0.115,-0.149,-0.032,-0.004,0.009,0.021,-0.07,0.042,0.023,0.019,-0.059,0.034,0.011,0.032,0.025,0.022
WRB (UniProt O00258),0.006,0.014,-0.074,0.004,0.015,0.043,-0.043,-0.032,-0.006,0.011,-0.046,-0.11,-0.007,-0.023,-0.25 (active),0.108,-0.037,-0.074,0.032,-0.014
